An excerpt weighted towards active compounds, which were near 4.7% of everything screened.
D3 ag: activates the human D3 dopamine receptor; P35462; D3R DiscoveRx beta-arrestin cells, luminescence, 90 min; max activation, %; 410,000 tested, 0.58% active; in the data active means max activation above about 30%; further: 0% is about no effect
Target sequence (P35462 whole entry, looked up): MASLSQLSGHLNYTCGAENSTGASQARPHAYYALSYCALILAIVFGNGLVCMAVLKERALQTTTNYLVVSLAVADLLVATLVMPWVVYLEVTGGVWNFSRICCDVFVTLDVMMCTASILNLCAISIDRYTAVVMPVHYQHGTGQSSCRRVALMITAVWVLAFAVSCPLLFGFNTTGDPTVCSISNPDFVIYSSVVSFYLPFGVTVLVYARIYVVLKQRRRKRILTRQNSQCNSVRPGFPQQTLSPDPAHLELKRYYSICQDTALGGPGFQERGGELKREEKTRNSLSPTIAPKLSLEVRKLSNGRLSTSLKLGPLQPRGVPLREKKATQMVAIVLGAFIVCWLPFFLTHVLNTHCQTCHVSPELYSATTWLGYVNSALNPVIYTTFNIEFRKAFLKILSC
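Agonist mode: compounds and dopamine controls were applied to plated cells for 90 min at 37 degrees C after an overnight attachment at 1500 cells/well. Luminescent read-out followed 30 - 60 minutes at room temperature with DiscoveRx detection reagent.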
TGFb inhibitor: inhibitors of TGF-b signaling. HepG2 CAGA-GFP TGF-b/SMAD3 reporter, GFP fluorescence, 18 h; TGF-beta stimulated, 500 pg/mL final. Potency, µM (series often up to 46.1 µM), for inactives: at the highest dose activity, negative = inhibition, hits mostly inhibitors. 410,000 tested, 1.2% active; further: potency means the concentration at half of the fitted maximal effect; on the % scale 0 is the no-effect control and ±100 the full control effect; nearly all actives have a fitted effect of over 65% in size
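HEPG2 CAGA-GFP, 1000 cells/well; 2 h settle, 37 C; cpd via pin tool; TGF-b 500 pg/mL final; 18 h, 37 C; GFP imaging ex488/em500-530; %Activity normalised to -TGF-b and +DMSO controls; CRC fit, curve class.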
S2 tox: cell viability loss in ATXN counter-screen; 400,000 tested, 0.49% active; S2 cells (HEK-293 line with an ATXN2-luciferase reporter) viability, CellTiter-Fluor protease fluorescence, 24 h; AID 651635; Potency, µM (highest dose often 56.7 µM), usual class: cytotoxic; further: potency means the concentration at half of the fitted maximal effect; nearly all actives have a fitted effect of over 40% in size
ATXN2 expr inh: ATXN2 expression inhibition; 360,000 tested, 0.72% active; Potency, µM (series often up to 57 µM), without a hit: at the highest dose activity change, negative = inhibition, most hits filed as inhibitors; HEK-293 ATXN2-luciferase reporter, luminescence, 24 h; further: potency means the concentration at half of the fitted maximal effect; on the % scale 0 is the no-effect control and ±100 the full control effect; nearly all actives have a fitted effect of over 55% in size
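qHTS (up to 57 uM final) was run with 24 h compound exposure of reporter cells at 37 °C. Each well was multiplexed: SteadyGlo luminescence measured ATXN2-luciferase expression after a fluorogenic Gly-Phe-AFC viability readout (25 uM final).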
D3 antag: D3 dopamine receptor (human) antagonism; max response, negative = inhibition, %; D3R cells, DiscoveRx beta-arrestin luminescence, antagonist mode; stronger effect = lower value; P35462; 360,000 tested, 2.5% active; in the data active means max response below about -50%; inconclusive means no clear call, values can overlap the other calls; further: on the % scale 0 is the no-effect control and ±100 the full control effect
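Cells expressing the human receptor were seeded at 1500 cells/well, incubated overnight at 37 degrees C in 5% CO2, then exposed to library compounds with dopamine controls for 90 minutes at 37 degrees C before luminescent detection.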
HepG2 viability: kills HepG2 cells in TGF-b inhibitor counter-screen; HepG2 CAGA-GFP viability, ATP luminescence, 18 h; Potency, µM (doses to about 46.1 µM), without a hit: top-dose activity change, negative = cytotoxicity, usual class: cytotoxic; 410,000 tested, 0.76% active; AID 588856; further: potency means the concentration at half of the fitted maximal effect
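CellTiter-Glo luminescence gave cytotoxicity after 18 hours at 37 degrees C. The cells were HepG2 CAGA-GFP in 1% FBS DMEM, stimulated with 500 pg/mL TGF-beta after compound addition. %Activity was normalised to no-cell wells (complete cell-killing) and DMSO (no toxicity), and curves were fitted and classified.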
An asterisk follows results filed as active; i = inactive; ? = inconclusive; / = no result shown; ! = a repeat was not active; [ ] = dose if it differs, or a comment. Unless noted, the call rests on the fitted dose curve; in most records, active means well fitted curve in the direction sought with a large enough effect; inconclusive means small, poorly fitted or top-dose-only effect, or another doubt; inactive means no such curve, though single readings can be large; an effect the other way counts as inactive or inconclusive.

SMILES | D3 ag | TGFb inhibitor | S2 tox | ATXN2 expr inh | D3 antag | HepG2 viability
O=C(NCCO)c1ccc(Cl)c(Cl)c1 | -2 | 2% | i | -2% | 1 | 4%
O=C(NCCN1CCOCC1)c1cnn(-c2nccc(-c3ccccc3C(F)(F)F)n2)c1C1CC1 | / | / | i | / | / | /
C=CCc1cc(OC)c(O)c(C(=O)NCCO)c1 | -11 | / | i | 6% | / | /
Cc1cc(=O)n(Cc2ccc(Br)cc2F)c2c1c(C)nn2-c1ccccc1 | 2 | 15% | i | 2% | / | 1%
CC(=O)NC1(C2CCCCC2=O)CCCCC1 (configuration not stated) | -1 | 6% | i | -3% | -65* | -14%
Cc1c(C(=O)Nc2ccc3c(c2)OCCO3)sc2nc(-c3ccccc3)cn12 | -1 | -29% | / | 32µM* | 19 | -32%
Cc1ccc(NC(=O)CSc2nccn2C2CCCC2)cc1Cl | -2 | -11% | / | / | / | -27%
Nc1c(NC/C=C\COc2cc(CN3CCCCC3)ccn2)c(=O)c1=O | -19 | / | ? | 3%[25.6 µM] | / | /
COc1ccc(OC)c(NC(=O)Cn2cnc3onc(-c4ccc(Cl)cc4)c3c2=O)c1 | -9 | -20% | ? | -23% | / | -42%
CCOc1cc(CNC(=O)Cn2c(=O)c3cccn3c3ccc(F)cc32)cc(OCC)c1OCC | -13 | ? | / | / | / | -12%
COc1cc(/C=C/CN2CCC(C(=O)NC(c3ccc(F)cc3)c3ccc4ccccc4n3)CC2)ccc1OC(C)=O (configuration not stated) | -26 | ? | ? | ? | -110* | -40%
CC(=O)C(C(C)=O)c1c(Cl)c(O)c(O)c2c(C(=O)c3ccccc3)coc12 | 8 | ? | ? | 25µM* | -11 | -39%
O=C(CSc1nnc(-c2ccc(O)cc2)o1)c1ccc(Br)cc1 | 1 | -15% | ? | -3% | / | -19%
Cc1cc(C)nc(SCCCNCc2c(F)cccc2Cl)n1 | -14 | -18% | i | -4% | -7 | -19%
Cc1ccc(CN2CCOc3ccc(CN4CCC(O)(c5cccnc5)CC4)cc3C2)cc1 | / | / | i | / | / | /
CCOC(=O)c1c(C)n(CCNC(C)=O)c2ccc(OC)cc12 | 5 | -2% | i | 7% | 19 | -17%
CCN(CC)c1cc2c(c3c1ccn3C)C1CCC2C1 (configuration not stated) | -19 | -22% | i | -25% | -61* | -30%
NC(=S)NN=C1CSSC1 | -3 | 10µM* | i | / | -14 | 11µM*
COc1ccc(NC(=O)c2cc([N+](=O)[O-])ccc2O)cc1 | 2 | 11µM* | ? | / | 15 | 10µM*
CC(C)(C)NC(=O)C(c1ccc(-c2ccccc2)cc1)N(C[C@H]1CC[C@@H]([C@@H]2CC[C@H](CO)O2)O1)C(=O)c1ccc(-c2ccccc2)cc1 (some centres not stated) | -7 | ? | / | ? | 0 | -2%
O=S(=O)(c1ccc(F)c(F)c1)N1CCN(Cc2ccc3c(c2)OCO3)CC1 | -11 | ? | i | -11% | -2 | -5%
S=C1NC[C@H](Cc2ccccc2)N1CC1CCN(CCCC2CCCC2)CC1 | -43 | -15% | ? | -16% | -81* | -28%
COc1ccc(-c2ccc(C)cc2)cc1C1C2C=CCCC2(C)C(=O)N1Cc1ccccc1 (configuration not stated) | / | -1% | / | / | / | 1%
CC(C)C(=O)NCC(c1ccc2c(c1)OCO2)N1CCN(c2ccccc2)CC1 (configuration not stated) | -20 | -1% | i | -4% | / | -11%
COc1ccc(C(CNC(=O)C(C)Oc2ccc(Br)cc2)N2CCOCC2)cc1 (configuration not stated) | -28 | -14% | i | 6% | -69* | -29%
SMILES | D3 ag | TGFb inhibitor | S2 tox | ATXN2 expr inh | D3 antag | HepG2 viability
O=C(NCCc1ccccn1)C1CC12CCN(C(=O)c1c(F)cccc1Cl)CC2 (configuration not stated) | / | / | i | / | / | /
N#C/C(=C(/O)COC(=O)CSc1ccc(Cl)cc1)c1nc2ccccc2[nH]1 | -7 | 17% | 14µM* | 28µM* | -9 | -14%
Cc1occc1-c1nnc(SCC(=O)Nc2ccccc2-c2ccccc2)n1C | -4 | 0% | i | -2% | -57* | -11%
CCN(CC)CCCNc1nc2ccccc2c2[nH]c3ccc(OC)cc3c12 | -8 | ? | 6µM* | ? | 0 | -112%
CCCC1=NN2C(=N)/C(=C\c3cc(C)n(-c4cc(C)cc(C)c4)c3C)C(=O)N=C2S1 | -9 | 7% | i | 1% | -57* | -7%
CN(C)c1ccc(CN2CCC(C(=O)NC(c3ccc(F)cc3)c3ccc4ccccc4n3)CC2)cc1 (configuration not stated) | -23 | ? | ? | ? | -82* | -84%
COc1ccc(OC)c(Nc2c3c(nc4ccccc24)CCC3)c1 | -11 | 11µM*! | ? | 0% | -11 | -14%
Cc1ccccc1CSc1nc2ccsc2c(=O)n1CCC(C)C | 2 | 0% | / | / | / | 5%
COC(=O)[C@@]1(Cc2ccc(OC)cc2)[C@H]2c3cc(C(=O)N(C)C)n(Cc4c(CO)[nH]cc(C)c4=O)c3C[C@H]2CN1C(=O)c1ccccc1 | 2 | 3% | i | 1% | 0 | -1%
O=C(NCCc1ccccc1)C(=O)NCC(c1cccnc1)N1CCN(c2ccccc2)CC1 (configuration not stated) | 5 | ? | i | -36% | / | -11%
CCOc1ccc(-c2n[nH]c3c2C(c2cccs2)N(c2ccc(Br)cc2)C3=O)cc1 (configuration not stated) | 3 | 6.3µM* | / | / | / | -61%
COc1cc(=O)n2c(c1C(=O)NCc1ccco1)CCN(Cc1ccc(F)cc1Cl)CC2 | / | / | i | / | / | /
CCOC(=O)C1=C(CS(=O)(=O)c2ccc(C)c(C)c2)NC(=O)NC1c1ccccc1OCC (configuration not stated) | -7 | ? | i | -2% | / | -30%
CN(CC(=O)O)c1ccc(/C=C2\C=Cc3ccccc32)cc1 | / | ? | / | / | / | 2%
CCc1ccc2c(CN3CCc4cc(OC)c(OC)cc4C3)cc(=O)oc2c1 | 31* | -13% | / | -16% | -20 | -29%
O=C(Cn1c(=O)n(Cc2ccc(C(=O)NCc3ccc4c(c3)OCO4)cc2)c(=O)c2ccccc21)Nc1cccc(Cl)c1 | -10 | 36% | i | 10% | / | 3%
NS(=O)(=O)c1ccc(CCNC(=O)c2ccc([N+](=O)[O-])s2)cc1 | -24 | ? | i | -34% | -15 | 20µM*
NC(c1csc(NC(=O)c2cccc(OC(F)(F)F)c2)n1)c1ccccc1Cl (configuration not stated) | -11 | 11µM* | ? | 32µM* | 13 | -84%
Cc1ccc(/C=C/C(=O)N2CCN(c3ccc(F)cc3)CC2)o1 | 7 | -6% | i | -16% | 8 | -6%
CC(C)OCCCN1C(=O)c2[nH]nc(-c3ccccc3O)c2C1c1cccc(OCc2ccccc2)c1 (configuration not stated) | 30* | ? | / | / | / | 16µM*
Cn1c(SCC(=O)Nc2cc(Cl)cc(Cl)c2)nnc1-c1ccc2nonc2c1 | -20 | ? | ? | 32µM* | -20 | -59%
O=C(c1cccs1)c1no[n+]([O-])c1C(=O)c1cccs1 | -12 | 25µM* | 28µM* | ? | -8 | -41%

Source: PubChem (National Center for Advancing Translational Sciences (NCATS))
